# High-throughput results: PubChem, several laboratories
# GAA850 FXN act: frataxin GAA850 promoter activation | HEK293 lucGAA850 FXN promoter luciferase reporter, 24 h; percent of 10 µM SAHA response | activation, % at 6 µM | actives 0.56% (n = 360,000) | AID 540364;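 active = activation above the average of all compounds screened plus 3 SD, cutoff fixed separately per campaign, cut at about 7.5% in these data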;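 also: 0% = DMSO wells and 100% = 10 µM SAHA wells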
# AHR activator: activates the human aryl hydrocarbon receptor | actives 2.5% (n = 320,000) | AHR-responsive luciferase reporter cells, luminescence | P35869 | activation, % at 5 µM; in the data active = activation above about 47%;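 also: 0% = vehicle wells and 100% = reference agonist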
# HSF1 activator: increases HSF-1 driven luciferase reporter signal. NIH3T3-HGL HSF-1 luciferase reporter, MG132, 8 h; 100% = twice DMSO control signal. actives 1.7% (n = 300,000). activation, % at 9 µM;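 active = mean replicate activation of at least 50% with a set share of replicates each reaching 50%; inconclusive = only one of those two conditions met; inactive = mean below 50% and too few replicates reaching it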;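 also: 0% = median of the neutral control wells and 100% = twice that signal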
# NR0B1 inh: inhibits human nuclear receptor DAX1; P51843; HEK293 Gal4-DAX1 luciferase reporter, luminescence; inhibition, % at 6.75 µM; actives 0.99% (n = 340,000); AID 504766;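 active = inhibition above the mean over all tested compounds plus 3 SD, cut at about 4.2% in these data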;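 also: 0% = DAX1-transfected cells with DMSO and 100% = empty-vector control cells with DMSO; inhibition shows as a rise in luminescence from relieved DAX1 repression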
# Target sequence (P51843 207-470 limits assumed): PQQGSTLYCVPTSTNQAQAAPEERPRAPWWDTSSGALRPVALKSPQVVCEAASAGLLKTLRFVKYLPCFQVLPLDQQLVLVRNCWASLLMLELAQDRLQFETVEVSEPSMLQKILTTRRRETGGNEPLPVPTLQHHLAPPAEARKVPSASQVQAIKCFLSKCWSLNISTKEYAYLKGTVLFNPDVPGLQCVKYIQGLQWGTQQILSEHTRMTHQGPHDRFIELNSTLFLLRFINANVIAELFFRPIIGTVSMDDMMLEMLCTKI
# HSF1 inhib: HSF1 inhibition. actives 0.77% (n = 300,000). NIH3T3-HGL HSE-luciferase, MG132-induced, luminescence 8 h; active compounds read low. activity change, negative = inhibition, % at 7.5 µM (by protocol);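 active = more than half of replicate wells show activity change below -50%, luminescence cut by over half; inconclusive = some wells, but at most half, below -50%; inactive = no replicate well below -50%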;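 also: luciferase reports HSF-1 transcriptional activity via heat shock element; 0% = median of DMSO wells and -100% = zero luminescence signal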
# Starred values were filed as active, the others as inactive; ? = inconclusive; nt = no result given. A selection: hits, their analogues and other compounds. The true share with any hit is near 5.4%.
SMILES,GAA850 FXN act,AHR activator,HSF1 activator,NR0B1 inh,HSF1 inhib
CC(NC(=O)c1ccccc1Cl)C(=O)N1CCN(Cc2ccc3c(c2)OCO3)CC1 (centres undefined),-1,1,nt,0,nt
CCN(CC)CCN(C(=O)C1=COCCO1)c1nc2ccc(C)cc2s1,4,4,53*,-1,24
COc1ccc2c(C)nc(Nc3nc(-c4ccccc4)cc(=O)[nH]3)nc2c1,-5,38,95*,-1,65
COc1cccc(N=c2oc3ccc(OC)cc3cc2-c2nc3ccccc3[nH]2)c1,4,53*,54*,2,28
CC(C)(C)C(=O)O/N=C(\N)COc1cccc(Cl)c1,0,0,26,6.9*,24
Cc1cc(=O)[nH]c(SCc2ccccc2)n1,2,4,15,0,6
CC(C)c1ccc(Nc2nnns2)cc1,-1,1,-5,1,0
COC(=O)c1sc(NC(=O)/C=C/c2ccc(C)o2)nc1C,4,2,57*,1,28
O=c1[nH]c(/C=C/c2ccc(Br)cc2)nc2c1cnn2-c1ccccc1,nt,54*,-9,nt,0
Cn1c(=O)ccc2ccccc21,-2,nt,nt,nt,nt
Cc1cc(OCC(=O)Nc2sc3c(c2C#N)CC(C)(C)NC3(C)C)c(C(C)C)cc1Cl,0,0,-65,0,-55*
CC1CC(C)CN(c2ncnc3c2cnn3-c2ccc(Cl)cc2)C1 (centres undefined),-7,-5,-54,1,-52*
Cc1nc2ccccn2c1/C(O)=C1\C(=O)C(=O)N(CCN(C)C)C1c1ccco1 (centres undefined),2,1,6,5.2*,-9
CC(=O)C[C@H]1c2cc(F)ccc2S(=O)(=O)N1c1ccc(N(C)C)cc1,-2,6,-65,1,-62*
Oc1ccc(/C=N/Nc2ncnc3nc[nH]c23)cc1,6,4,9,3,-7
CCn1c2ccccc2c2cc(NC(=O)c3ccc(=O)oc3)ccc21,2,58*,14,nt,-1
CN1CCCCc2c1nc1ccccc1c2N (tested in a mixture with another compound),-2,26,7,1,-5
COc1ccc(C2Nc3ccccc3C(=O)N2c2ccc(C)cc2)cc1COc1ccccn1 (centres undefined),2,15,58*,-1,22
Cc1ccc(CN2C(=O)CSC2c2ccc(F)cc2)cc1 (centres undefined),1,1,-1,0,2
CC(=O)c1ccccc1NC(=O)C1CCCN(C(=O)c2ccc(Cl)cc2)C1 (centres undefined),-1,15,nt,0,nt
COC(=O)c1cc(NC(=O)CN(c2ccccc2OC)S(=O)(=O)c2ccccc2)ccc1Cl,-3,4,16,-1,9
CCOC(=O)N1CCN(C(=O)c2cc(OC)cc(OC)c2)CC1,0,-2,-4,1,-10
COC(=O)c1ccc2nc(NC(=O)C3CCCCC3)sc2c1,3,4,5,0,-8
Brc1ccc(/C=N/Nc2ccc3ccccc3n2)cc1,7.8*,69*,-8,2,13
O=C(NNC(=O)C1CC1)c1cc(Br)c(Br)s1,2,10,nt,1,nt
SMILES,GAA850 FXN act,AHR activator,HSF1 activator,NR0B1 inh,HSF1 inhib
Cc1cn(CCC(=O)Nc2ccc(N3CCOCC3)cc2)c2ccccc12,5,12,13,1,14
C(=N\Nc1ccccn1)/c1ccc2c(c1)OCCO2,4,18,61*,1,27
CCOc1ccc(/C=N/N(C)c2ccccc2)cc1OC,6,10,73*,3,51
Cc1cc(C)cc(-n2c(SCC(=O)NCc3ccco3)nc3ccccc3c2=O)c1,7,-2,nt,-1,nt
CC(=O)c1cccc(N(C(=O)Cn2nnc3ccccc32)C(C(=O)NCC2CCCO2)c2ccc(N3CCOCC3)cc2)c1 (centres undefined),2,-1,-5,0,-10
CC(C)CC1C(=O)N(Cc2cn(CCC3OCCO3)nn2)CCS(=O)(=O)N1Cc1ccc(-c2ccncc2)cc1 (centres undefined),-2,nt,nt,0,nt
O=C(CN1CCN(S(=O)(=O)c2ccc(Br)s2)CC1)NCC1CCCCC1,1,nt,nt,-1,nt
Cc1cc(C(F)F)n2nc(C(=O)Nc3cccc(C(F)(F)F)c3)nc2n1,-3,6,81*,1,51
COCCCN(C(=O)C1=COCCO1)c1c(N)n(Cc2ccccc2)c(=O)[nH]c1=O,-1,nt,nt,0,nt
COc1ccc(CN2CCNC(=O)C2CC(=O)N(C)C2CCOCC2)cc1OC (centres undefined),1,nt,nt,0,nt
CCn1cnc2c(Nc3cccc(Cl)c3)nc(C#N)nc21,6,22,nt,2,nt
CCOC(=O)C1=C(C)NC(C)=C(C(=O)OCC)C1C(=O)OCC(=O)NCc1ccc(F)cc1,-2,10,nt,0,nt
CCCNC(=O)N(C)C[C@@H]1Oc2ncc(-c3ccncc3)cc2C(=O)N([C@H](C)CO)C[C@@H]1C,0,nt,nt,1,nt
CCSc1nnc(NC(=O)C2CC2c2ccccc2)s1 (centres undefined),1,1,-2,12*,-7
N/C(=N\OC(=O)c1ccc2c(c1)OCO2)c1cccnc1,4,67*,19,1,1
Cc1occc1C(=O)O/N=C(\N)c1ccc(Cl)cc1,2,26,58*,2,23
COc1ccc(C(=O)CCC(=O)N2CCN(c3cc(C)ccc3C)CC2)cc1,0,-2,-6,0,3
COc1ccc(-c2cc(C)nc3c(-c4ccccc4)cnn23)cc1,2,nt,-20,0,-16
O=C1CN(c2ccccc2)C(=S)N1c1ccccc1,3,-1,9,4.4*,2
O=C(O)c1cc(/C=N\O)ccc1OCc1ccccc1,-2,-7,6,2,-1
COc1cc(OC)c(N(C)C(=O)CCNC(=O)Cn2cnc3ccccc3c2=O)cc1Cl,1,-1,5,-1,-2
COc1cc(OC)c(NC(=O)CCNC(=O)Cn2cnc3ccccc3c2=O)cc1Cl,4,0,51*,0,8
c1ccc(CSc2nnc3ccc(-c4ccco4)nn23)nc1,4,-2,-16,0,4
CC(C)c1ccc(-n2cnn(-c3ncccc3[N+](=O)[O-])c2=O)cc1,1,51*,54*,1,26
Cc1ccccc1CC1SC(N)=NC1=O (centres undefined),0,-1,9,-1,11
COc1ccccc1NC(=S)N/N=C/c1ccc(O)cc1,7,19,81*,1,40
CCc1nc2c(OCCOc3ccc(F)cc3)cccn2c1N(C=O)Cc1ccc(OC)cc1,0,nt,nt,nt,nt
Cc1nc(-c2ccccc2)sc1-c1nc(-c2ccncc2)ncc1S(=O)(=O)c1ccccc1,0,54*,5,1,3
NS(=O)(=O)c1ccc(CCNC(=O)c2ccc(Cl)s2)cc1,0,-6,3,0,-4
